PubChem BioAssay (NCATS)
Results filed as inconclusive are left out. Entries that show only a call come without a potency. The source made the active and inactive calls. Calls come from the whole dose curve; as a rule, active = well fitted curve in the direction sought with a large enough effect in the signal ratio, with a control signal flat (not every such curve was filed as active); inconclusive = small, poorly fitted or top-dose-only effect, or effect the other way, or a change in a side signal; inactive = no such curve, though single readings can be large or run the other way; the % refers to the signal ratio.

Each compound was assayed against Estrogen receptor (Homo sapiens) (UniProt P03372) (assay: qHTS assay for small molecule antagonists of estrogen receptor alpha signaling (AID 588513)). Conditions: ER-alpha-UAS-bla HEK293, beta-lactamase ratio, antagonist mode; series mostly up to 76.9 µM.
Estrogen receptor (Homo sapiens), sequence (P03372 whole entry, looked up): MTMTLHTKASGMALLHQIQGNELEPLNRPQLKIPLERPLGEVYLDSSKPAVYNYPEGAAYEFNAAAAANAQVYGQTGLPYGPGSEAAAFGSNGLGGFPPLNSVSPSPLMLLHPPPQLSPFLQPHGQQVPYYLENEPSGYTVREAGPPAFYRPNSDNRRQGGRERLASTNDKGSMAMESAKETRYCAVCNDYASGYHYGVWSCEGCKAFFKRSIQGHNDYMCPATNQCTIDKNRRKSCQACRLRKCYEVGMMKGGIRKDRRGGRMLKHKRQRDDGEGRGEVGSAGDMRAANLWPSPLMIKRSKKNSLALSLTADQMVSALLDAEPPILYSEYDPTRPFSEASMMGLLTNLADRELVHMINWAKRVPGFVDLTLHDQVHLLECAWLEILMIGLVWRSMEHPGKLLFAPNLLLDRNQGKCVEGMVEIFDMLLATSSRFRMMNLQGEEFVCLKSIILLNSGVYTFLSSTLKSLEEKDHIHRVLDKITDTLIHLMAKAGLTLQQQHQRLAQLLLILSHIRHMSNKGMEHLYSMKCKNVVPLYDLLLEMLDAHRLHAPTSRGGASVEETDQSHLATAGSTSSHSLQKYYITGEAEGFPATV
From the text: NIH Chemical Genomics Center [NCGC]
U.S. Environmental Protection Agency [EPA]
National Institutes of Environmental Health Sciences [NIEHS]
National Toxicology Program [NTP]
Estrogen receptor alpha (ER-alpha) is an important member of nuclear hormone receptors. ER-alpha plays important role in breast cancer as well as in other women's health issues. The majority of breast cancers is estrogen receptor (ER) positive and depends on estrogen for growth. There is also growing concern for some of environmental chemicals which may contribute the increasing the incidence of breast cancer. Therefore, it is important to understand the effect of environmental chemicals in ER-alpha signaling pathway.
NCGC Assay Protocol Summary
Using a beta-lactamase reporter-gene under control of the ER response element, a cell-based assay [ER-alpha-UAS-bla GripTiteTM cell-Based Assay from Invitrogen] was used to measure ER-alpha signaling pathway in antagonist mode. ER-alpha-UAS-bla-GripTite HEK 293 cells were used with assay medium containing 2% charcoal/dextran treated FBS, 0.1 mM NEAA and 1 mM sodium pyruvate. Cells were cultured in this assay medium overnight in the flasks before the assay. The assay was performed in clear bottom black Greiner 1536-well plates. 17-beta-estradiol was used as a positive control in the screen. Library compounds were measured for their ability to inhibit the reporter gene activity. Compounds were screened in a titration series in 1536-well format. […] Data was normalized relative to 17-beta-estradiol control (0.5nM, 100%), and DMSO only wells (basal, 0%). Concentration-response titration points for each compound were fitted to the Hill equation yielding concentrations of half-maximal inhibition (IC50) and maximal response (efficacy) values.
qHTS protocol for ER-alpha beta-lactamase assay in antagonist mode
[Step] [Parameter] [Value] [Description]
1. Reagent; 5 uL; 5000 cells/well
2. Incubation; 37 C for 4 hrs
- Dose response, Start 38uM, 1:2 dilutions with duplicates
- Two columns with 38 and 19uM (final) concentration.
5. Agonist (Stimulator); 1uL; 17-beta-estradiol at 0.5nM (final) concentration
6. Incubation; 37 C for 18 hrs
7. Detection reagent; 1 uL of CCF4-dye
8. Incubation; RT for 2 hrs
9. Detection; Fluorescence; Envision plate reader or Acumen plate reader

| Structure (SMILES) | Potency |
| --- | --- |
| CCOP(OCC)OCC | inactive |
| COP(=S)(OC)Oc1c(Cl)cc(C)cc1Cl | inactive |
| COP(=O)(OC)O/C(C)=C/C(=O)N(C)C | inactive |
| CC(C)(C)C(=O)[C@@H](Oc1ccc(Cl)cc1)n1cncn1 | inactive |
| CC(Oc1ccc(Cl)cc1Cl)C(=O)O (stereo not given) | inactive |
| Clc1ccc([C@]2(Cn3cncn3)C[C@@H](Br)CO2)c(Cl)c1 | inactive |
| COP(=S)(OC)Oc1ccc([N+](=O)[O-])c(C)c1 | inactive |
| COP(=S)(OC)Oc1nc(Cl)c(Cl)cc1Cl | inactive |
| CCC(C)n1c(=O)[nH]c(C)c(Br)c1=O (stereo not given) | inactive |
| CC(Oc1cc(Cl)c(Cl)cc1Cl)C(=O)O (stereo not given) | inactive |
| CN(C)P(=O)(N(C)C)N(C)C | inactive |
| CN(C)c1nc(=O)n(C2CCCCC2)c(=O)n1C | inactive |
| Clc1ccc([C@@]2(Cn3cncn3)C[C@H](Br)CO2)c(Cl)c1 | inactive |
| CC(C)(C)C(=O)[C@H](Oc1ccc(Cl)cc1)n1cncn1 | inactive |
| COC(=O)c1sccc1S(=O)(=O)NC(=O)Nc1nc(C)nc(OC)n1 | inactive |
| Nc1nc(N)nc(Cl)n1 | inactive |
| CCOC(=O)Nc1cccc(OC(=O)Nc2ccccc2)c1 | inactive |
| CCOC1Oc2ccc(OS(C)(=O)=O)cc2C1(C)C (stereo not given) | inactive |
| COc1nc(C)nc(NC(=O)NS(=O)(=O)c2ccccc2CCC(F)(F)F)n1 | inactive |
| CCOP(=S)(OCC)Oc1ccc(S(C)=O)cc1 (stereo not given) | inactive |

| Structure (SMILES) | Potency |
| --- | --- |
| C=CCC1=C(C)[C@@H](OC(=O)[C@@H]2[C@@H](C=C(C)C)C2(C)C)CC1=O | inactive |
| CC1(c2ccc(Oc3ccccc3)cc2)OC(=O)N(Nc2ccccc2)C1=O (stereo not given) | 15.8 µM [inhibitor] (active) |
| O=P(O)(O)CN(CP(=O)(O)O)CP(=O)(O)O | inactive |
| C(=NC1CCCCC1)=NC1CCCCC1 | inactive |
| CCOP(=O)(OCC)SCSCC | inactive |
| O=P(OCC(Br)CBr)(OCC(Br)CBr)OCC(Br)CBr (stereo not given) | 35.5 µM [inhibitor] (active) |
| CNC(=O)Oc1ccc(N(C)C)c(C)c1 | inactive |
| Brc1c(Br)c(Br)c(Br)c(Br)c1Br | inactive |
| O=[As](O)(O)O | inactive |
| CSC(=O)c1c(C(F)F)nc(C(F)(F)F)c(C(=O)SC)c1CC(C)C | inactive |
| CC1(C)CN=C(NN=C(/C=C/c2ccc(C(F)(F)F)cc2)/C=C/c2ccc(C(F)(F)F)cc2)NC1 | 14.1 µM [inhibitor] (active) |
| Cc1cc(Cl)ccc1OCC(=O)O | inactive |
| CCOP(=S)(NC(C)C)Oc1ccccc1C(=O)OC(C)C (stereo not given) | inactive |
| Clc1ccc([C@@]2(Cn3cncn3)C[C@@H](Br)CO2)c(Cl)c1 | inactive |
| CC(C)N(C(=O)CCl)c1ccccc1 | 15.8 µM [inhibitor] (active) |
| C=C(C)CN(CC)c1c([N+](=O)[O-])cc(C(F)(F)F)cc1[N+](=O)[O-] | inactive |
| O=C(O)C(F)(F)C(F)(F)C(F)(F)C(F)(F)C(F)(F)F | inactive |
| CCc1ccc(C(=O)NN(C(=O)c2cc(C)cc(C)c2)C(C)(C)C)cc1 | inactive |
| CCCC1COC(Cn2cncn2)(c2ccc(Cl)cc2Cl)O1 (stereo not given) | inactive |
| Cc1cc(C)nc(NC(=O)NS(=O)(=O)c2ccccc2C(=O)OC2COC2)n1 | inactive |
